# From PubChem BioAssay
# Shown are actives, neighbours in structure and some others; about 2.4% of the full set was active somewhere.
# AmpC det inh: blocks E. coli AmpC beta-lactamase in presence of detergent. purified AmpC, nitrocefin hydrolysis with detergent. Potency, µM (series often up to 28.7 µM), without a hit: top-dose activity change, negative = inhibition. actives 0.09% (n = 71,000); active = well fitted curve in the direction sought with a large enough effect; inconclusive = small, poorly fitted or top-dose-only effect; note: % is set by controls: 0 for no effect and ±100 for the full control effect
# Target sequence (P00811 whole entry, looked up): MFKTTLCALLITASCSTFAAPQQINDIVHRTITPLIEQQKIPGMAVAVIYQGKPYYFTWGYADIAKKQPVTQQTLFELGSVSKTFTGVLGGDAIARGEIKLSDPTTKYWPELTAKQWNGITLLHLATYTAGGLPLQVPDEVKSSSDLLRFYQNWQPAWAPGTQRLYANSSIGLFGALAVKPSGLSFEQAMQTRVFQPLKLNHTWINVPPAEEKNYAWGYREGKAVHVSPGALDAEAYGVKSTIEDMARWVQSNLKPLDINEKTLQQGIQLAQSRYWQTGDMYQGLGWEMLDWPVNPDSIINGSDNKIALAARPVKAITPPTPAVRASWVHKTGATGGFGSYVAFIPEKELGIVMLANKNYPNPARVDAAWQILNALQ
#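 E. coli AmpC (5.3 nM) in 20 mM phosphate pH 7.0 with 0.01% Triton X-100, preincubated 15 min RT with compound; nitrocefin (2 uL of 800 uM stock) hydrolysis followed by 480 nm absorbance every 20 s over 4 min.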
# LT uptake inh: blocks cellular internalization of anthrax lethal toxin | actives 0.67% (n = 70,000) | AID 912 | Potency, µM (doses to about 40 µM), inactives show top-dose activity change, negative = inhibition, hits mostly inhibitors | Cells, anthrax lethal toxin internalization, FRET ratio (460/530); note: % is set by controls: 0 for no effect and ±100 for the full control effect; nearly all actives have a fitted effect of over 50% in size
# Prx2 Sm inh: inhibitors of Schistosoma mansoni peroxiredoxin 2. S. mansoni Prx2 activity coupled to TGR/GSH (TGR is thioredoxin glutathione reductase), NADPH fluorescence loss, qHTS. AID 448. actives 0.07% (n = 65,000). Potency, µM
#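 Prx2 activity was followed as the loss of NADPH fluorescence (ex 365/em 450 nm), read every 30 sec for 8 min after H2O2 start. The enzyme mix (50 nM Prx2, 25 nM TGR, GSH, NADPH; pH 7.4 phosphate buffer) was incubated with compound for 15 min at room temperature first.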
# AmpC nodet inh: blocks E. coli AmpC beta-lactamase in absence of detergent; AmpC nitrocefin hydrolysis, absorbance 480 nm, no detergent; Potency, µM (highest dose often 28.7 µM), for the others: at the top dose activity change, negative = inhibition; actives 1.8% (n = 71,000); note: % of control where 0% means no effect
#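 AmpC in 20 mM phosphate buffer pH 7.0 was preincubated 15 min at room temperature with compounds. Nitrocefin (800 uM stock) was then added and hydrolysis followed at 480 nm every 20 s for 4 min.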
# Numbers without * were called inactive; ? = inconclusive; / = no result shown; ! = not confirmed by another sample; [ ] = dose if it differs, or a comment. Unless noted, calls come from the whole dose curve. Potency is the fitted concentration of half-maximal effect.
SMILES,AmpC det inh,LT uptake inh,Prx2 Sm inh,AmpC nodet inh
CCC(Oc1ccc2ccccc2c1)C(=O)O (stereo unspecified),-1%,-12%,>57,3%
O=C(CCCCn1c(=O)[nH]c2ccccc2c1=O)N1CCN(c2cccc(C(F)(F)F)c2)CC1,-4%,?,>57,93%
Cc1c(NC(=O)c2noc3c2CCc2ccccc2-3)c(=O)n(-c2ccccc2)n1C,10%,-14%,>57,4µM*[single pt active]
COc1ccc(OC)c(NC(=O)c2nnn(CCc3ccccc3)c2N)c1,12%,-13%,>57,4µM*[single pt active]
COc1ccc(-c2cc(C(=O)NCc3ccccc3)no2)cc1OC,?,-1%,?,0.4µM*
CCOc1ccc(CN2C(=O)CCC2(C)C(=O)NCc2cccnc2)cc1 (stereo unspecified),12%,-10%,>57,21%
COc1ccc(NC(=O)Cn2nc(C(F)(F)F)c3c2CCCC3)c(OC)c1,-7%,13µM*,>57,52%
C=C(CO)[C@H]1Cc2c(ccc3c2O[C@H]2COc4cc(OC)c(OC)cc4[C@@H]2C3=O)O1,1%,?,>57,44%
CCCCN(C)Cc1c(C)[nH]c2ccc(OCC)cc2c1=O,16%,-4%,>57,4µM*[single pt active]
COc1ccc(NC(=O)c2cc(-c3cc(C)ccc3O)n[nH]2)cc1Cl,-3%,?,>57,-12%
COC(=O)c1ccc2c(=O)n(Cc3ccco3)c(SCC(=O)Nc3ccc(C)c(Cl)c3)nc2c1,-2%,-4%,>57,13µM*
COc1cccc(NC(=O)Cn2nnc(C(=O)Nc3ccccc3)c2N)c1,0%,7%,>57,-13%
COc1ncc2nc(-c3ccc(F)cc3)c(=O)n(-c3ccccc3)c2n1,1%,-8%,>57,8%
Cn1c(C(=O)N2CCN(c3ccc(F)cc3)CC2)cc2c(=O)n(C)c3ccccc3c21,10%,-2%,>57,10%
O=C(O)[C@@H](O)[C@@H](O)[C@@H]1[O][Sb][O][C@@H]1CO,-5%[5.75 µM],-4%[8 µM],0.86*,6%[5.75 µM]
COC(=O)c1nnn(Cc2ccccc2)c1N,-1%,7%,>57,-2%
COc1ccc(CNC(=O)c2cc(-c3cccc(OC)c3)on2)cc1,2%,?,>57,-9%
Cc1cc[c]([Sb]2[O][C@H]([C@H](O)[C@H](O)C(=O)O)[C@@H](CO)[O]2)cc1,-1%[5.75 µM],-2%[8 µM],>57,-5%[5.75 µM]
COc1ccc(OC)c(C2OCCC=CC2C)c1 (stereo unspecified),/,2%[8 µM],/,/
Cc1nc2c3ccccc3n(CC#N)c(=O)n2n1,11%,-11%,>57,2.5µM*[single pt active]
Cc1cc(NC(=O)c2noc3c2CCc2ccccc2-3)no1,9%,-1%,>57,4µM*[single pt active]
O=C1c2ccccc2S(=O)(=O)N1CC(O)COc1ccc(Br)cc1 (stereo unspecified),6%,-25%,/,13%
COc1ccc(OC)c(NC(=O)c2cc3n(n2)C(C(F)(F)F)CC(c2ccc4c(c2)OCO4)N3)c1 (stereo unspecified),4%,-29%,>57,34%
COc1cccc(NC(=O)n2nc(N)cc2-c2ccc(Cl)cc2)c1,10%,?,>57,4µM*[single pt active]
O=C(O)C(F)(F)C(F)(F)C(F)(F)C(F)(F)C(=O)O,-1%[5.75 µM],-8%[8 µM],>57,-2%[5.75 µM]
SMILES,AmpC det inh,LT uptake inh,Prx2 Sm inh,AmpC nodet inh
O=C(NCCc1ccccc1)C1CCCN(S(=O)(=O)c2cccs2)C1 (stereo unspecified),12%,-5%,>57,4µM*[single pt active]
O=c1c(O)c(-c2ccc(O)cc2)oc2cc(O)ccc12,2%,?,>57,?
O=C(CSc1nnc(-c2ccccc2O)o1)Oc1ccc(OCc2ccccc2)cc1,-7%,-13%,>57,13µM*[single pt active]
CS(=O)(=O)N(Cc1ccco1)CC(O)Cn1c2ccccc2c2ccccc21 (stereo unspecified),3%,10µM*,>57,87%
CN1CCN(c2ncnc3ccc(-c4cccc(NS(C)(=O)=O)c4)cc23)CC1,-23%,?,>57,5%
COc1cc2ccc([C@H](C)NCC#N)cc2cc1OC,-5%[5.75 µM],?,>57,2%[5.75 µM]
CN1CCN(c2ccc([N+](=O)[O-])c3[nH]o[n+](=O)c23)CC1,-7%[5.75 µM],?,>57,6%[5.75 µM]
O=C(CSc1nnc(-c2cc3ccccc3cc2O)n1Cc1ccco1)c1ccc(F)cc1,22%,?,>57,10µM*
CC1CCC(NC(=O)C2(C)CCC(=O)N2Cc2cccnc2)CC1 (stereo unspecified),12%,-2%,>57,4µM*[single pt active]
COc1ncc2nc(-c3ccccc3)c(=O)n(-c3ccccc3)c2n1,-6%,?,>11,27%
CC1CCN(C(=O)CN2C(=O)C(=O)c3ccccc32)CC1,10%,6%,>57,4µM*[single pt active]
CCC(C)c1ccc2oc(-c3ccc(NC(=O)c4ncn[nH]4)cc3)nc2c1 (stereo unspecified),-5%,?,>57,13µM*[single pt active]
O=C(CSc1nccc2ccccc12)N1CCN(c2ccccn2)CC1,10%,5µM*,>57,17%
COc1ncc2nc(C)c(=O)n(CCC#N)c2n1,-2%,-7%,>57,-5%
N#C/C(=C\c1ccc(O)c(O)c1)C(N)=S,-1%,25µM*!,?,-20%
CC(=O)NCCc1c[nH]c2ccccc12,-1%,-1%,>57,-2%
COc1ccc(OC)c(NC(=O)c2cc(-c3cc(Cl)ccc3O)n[nH]2)c1,-1%,/,>57,10µM*
Cc1cccc(N)c1C,15%,-7%,/,8%
COc1cccc(NC(=O)CSc2nc(N)cc(N)n2)c1,-7%,12%,>57,-3%
N#Cc1cccc(NC(=O)NCCc2c[nH]c3ccccc23)c1,13%,13µM*,>57,4µM*[single pt active]
O=c1cc(-c2ccccc2)oc2c1ccc1ccccc12,-1%,25µM*,>57,59%
CN[C@@H](CC(C)C)C(=O)N[C@@H]1C(=O)N[C@H](CC(N)=O)C(=O)N[C@H]2C(=O)N[C@H]3C(=O)N[C@H](C(=O)N[C@H](C(=O)O)c4cc(O)cc(O)c4-c4cc3ccc4O)[C@H](O)c3ccc(c(Cl)c3)Oc3cc2cc(c3O[C@@H]2O[C@@H](CO)[C@@H](O)[C@@H](O)[C@H]2O[C@H]2C[C@](C)(N)[C@H](O)[C@H](C)O2)Oc2ccc(cc2Cl)[C@@H]1O,-1%,1%,>57,-4%
CC1(C(=O)NC2CCCCC2)CCC(=O)N1Cc1cccnc1 (stereo unspecified),11%,2%,>57,4µM*[single pt active]
CC1=C2C(=O)[C@@H]3[C@@H](CC=C4C[C@@H](O)CC[C@@]43C)[C@H]2CC[C@@]12O[C@H]1C[C@H](C)CN[C@H]1[C@@H]2C,-4%[5.75 µM],?,>57,14%[5.75 µM]
C/C(=C\COc1cc(=O)[nH]c2ccccc12)CC[C@@H](O)C(C)(C)O,-1%,?,>57,24%
SMILES,AmpC det inh,LT uptake inh,Prx2 Sm inh,AmpC nodet inh
CSc1cccc(NC(=O)c2nnn(Cc3ccccc3)c2N)c1,-2%,?,>57,-16%
Nc1ccccc1O.O.O=C(O)[C@H]1[O][Sb][O][C@H]1C(=O)O,-2%[5.75 µM],?,0.22*,-5%[5.75 µM]
Cc1ccc(-c2nnc(SCC(=O)Nc3ccc4c(c3)OCCO4)n2N)cc1,10%,-3%,>57,-6%
NC(=O)c1cccc2c1C(=O)N(C1CCCCC1)C2,13%,-7%,>57,4µM*[single pt active]
O=C(c1cc(C(F)(F)F)cc(C(F)(F)F)c1)N1CCC2(CC1)CN(Cc1ccncc1)C2,-3%,?,>57,74%
C/C(=C\CNc1ncnc2c1ncn2[C@@H]1O[C@@H](CO)[C@@H](O)[C@H]1O)CO,-3%,16%,>57,2%
